# SRC1 TRFRET art = TR-FRET detection interference compounds, primary screen, artefact control for PPARgamma SRC-1 recruitment agonists, biochemical, TR-FRET emission ratio | TR-FRET detection artefact counter-screen; active compounds read high | TR-FRET ratio at 8 µM | 99,000 tested, 0.34% active | AID 1051, 2008; in the data active means TR-FRET ratio above about 2300
# SRC2 TRFRET art = TR-FRET signal artefacts, primary screen, artefact control for PPARgamma SRC-2 agonist project, biochemical; TR-FRET artefact counter-screen; active compounds read high; TR-FRET ratio at 8 µM; 200,000 tested, 0.4% active; in the data active means TR-FRET ratio above about 2000
# PPARg SRC2 recr = agonists of PPARg-SRC-2 recruitment, primary screen, biochemical, HTS; Peroxisome proliferator-activated receptor gamma (Homo sapiens), P37231; PPARgamma LBD-SRC-2 recruitment; activation, % at 8 µM; 200,000 tested, 0.34% active;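 further: 0% = vehicle and 100% = reference agonist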
# Target sequence (P37231 whole entry, looked up, the tested form may be a part): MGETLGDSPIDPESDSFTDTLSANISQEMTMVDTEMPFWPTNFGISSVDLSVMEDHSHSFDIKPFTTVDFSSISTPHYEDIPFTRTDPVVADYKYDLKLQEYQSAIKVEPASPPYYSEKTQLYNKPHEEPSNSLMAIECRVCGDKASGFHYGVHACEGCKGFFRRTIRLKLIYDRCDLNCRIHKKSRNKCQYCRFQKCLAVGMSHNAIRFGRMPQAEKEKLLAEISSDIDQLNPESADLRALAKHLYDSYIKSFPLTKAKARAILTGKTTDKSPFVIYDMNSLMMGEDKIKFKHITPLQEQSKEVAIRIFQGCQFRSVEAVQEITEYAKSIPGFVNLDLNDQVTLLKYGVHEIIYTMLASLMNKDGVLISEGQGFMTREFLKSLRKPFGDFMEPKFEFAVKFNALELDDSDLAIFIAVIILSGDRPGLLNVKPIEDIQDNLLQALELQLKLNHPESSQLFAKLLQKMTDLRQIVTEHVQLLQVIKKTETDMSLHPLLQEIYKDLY
# SRC3 TRFRET art = TR-FRET detection interference compounds, artefact control for PPARgamma SRC-3 recruitment agonists, biochemical, TR-FRET ratio | 99,000 tested, 0.39% active | TR-FRET artefact counter-screen, PPARgamma/SRC-3 format; active compounds read high | AID 1048, 2008 | TR-FRET ratio at 8 µM; in the data active means TR-FRET ratio above about 2000
# PPARg SRC-3 ag = PPARgamma agonists recruiting SRC-3 coactivator, primary screen, biochemical; Peroxisome proliferator-activated receptor gamma (Homo sapiens), P37231; biochemical PPARgamma/SRC-3 coactivator recruitment assay; activation, % at 8 µM; 200,000 tested, 0.26% active; AID 731, 2007; in the data active means activation above about 23%;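 further: 0% = DMSO and 100% = reference agonist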
# PPARg SRC1 recr = PPARgamma agonists recruiting SRC-1 coactivator, primary screen, biochemical | activation, % at 8 µM | PPARgamma-SRC-1 coactivator recruitment biochemical assay | Peroxisome proliferator-activated receptor gamma (Homo sapiens), P37231 | AID 631, 2007 | 200,000 tested, 0.41% active; in the data active means activation above about 19%;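 further: 0% = DMSO and 100% = reference agonist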
# PPARg SRC2 ag = agonists of PPARgamma SRC-2 coactivator recruitment, confirmation, biochemical, HTS; shares compounds with PPARg SRC-3 ag; 790 tested, 52% active; activation, % at 8 µM; biochemical SRC-2 recruitment by PPARgamma;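 further: 0% = vehicle alone and 100% = reference agonist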
# PPARg SRC1 conf = PPARgamma agonists recruiting SRC-1 coactivator, confirmation, biochemical. activation, % at 8 µM. 790 tested, 43% active. AID 1300, 2008. shares compounds with PPARg SRC-3 ag. PPARgamma–SRC-1 coactivator recruitment biochemical assay; in the data active means activation above about 20%;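 further: 0% = vehicle wells and 100% = reference agonist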
# PPARg SRC3 conf = PPARgamma-driven SRC-3 coactivator recruitment agonists, confirmation, biochemical; shares compounds with PPARg SRC-3 ag; biochemical PPARgamma-SRC-3 coactivator recruitment, agonist mode; activation, % at 8 µM; 790 tested, 29% active; AID 1301, 2008; in the data active means activation above about 24%;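 further: 0% = vehicle wells and 100% = reference agonist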
# Active calls of the source: *; . = not tested or not shown. Most compounds without a hit are left out; they make up all but 0.9% or so of the library. Unless noted, no stated cut-off is given here; in the data, active means activation above about 22%; inactive means the rest.
SMILES,SRC1 TRFRET art,SRC2 TRFRET art,PPARg SRC2 recr,SRC3 TRFRET art,PPARg SRC-3 ag,PPARg SRC1 recr,PPARg SRC2 ag,PPARg SRC1 conf,PPARg SRC3 conf
O=C(O)c1cc(-c2ccc3c(c2)OCO3)nc2ccc(Br)cc12,2873*,2330*,31.0*,2538*,22.6*,32.9*,8.8,1.4,7.7
COc1ccc(-c2nc(SCC(=O)NC3CCCC3)c(-c3ccc(OC)cc3)[nH]2)cc1,1827,1685,24.0*,1994,10.5,6.7,1.2,2.2,-0.6
COc1cccc(OC)c1C(=O)Nc1nnc(-c2cccs2)s1,2546*,1921,28.4*,2204*,16.2,30.8*,27.2*,21.5*,20.3
O=C(CSc1nnc(C2CC2)n1Cc1ccco1)NCC(F)(F)F,2315*,1660,4.0,1469,-0.4,2.3,.,.,.
COC(=O)c1cc2c(C)cc3ccc(C)cn3c-2c1C(=O)OC,.,2394*,41.1*,.,47.2*,26.3*,12.1,8.8,4.8
CCn1c(=O)n(CCOC)c(=O)c2c3c(sc21)CCCC3,.,1709,2.8,.,-2.8,4.7,.,.,.
COc1cccc(C(=O)Nc2cc(C)on2)c1OC,1747,1726,-6.7,1552,1.4,-0.6,.,.,.
CCn1c(=O)cc(SCC(=O)NCCN2CCN(Cc3ccccc3)CC2)c2ccccc21,.,3069*,62.8*,.,70.2*,49.0*,29.1*,15.8,18.4
N#Cc1c(-c2ccccc2)cc(C2CC2)nc1SCC(=O)c1cccs1,.,2112*,7.3,.,11.7,23.7*,53.3*,42.8*,26.3*
O=C(Cn1cnc([N+](=O)[O-])n1)N/N=C/c1cccc2ccccc12,1708,1658,1.6,1436,1.3,-3.1,.,.,.
Nc1ccc2oc(-c3cc(Br)ccc3Cl)nc2c1,.,1557,-3.0,.,-2.4,-2.5,.,.,.
Nc1nc(-c2c[nH]c3ccccc23)cs1,.,1857,12.7,.,35.9*,20.0*,21.9*,11.8,13.0
O=C(Nc1cc2c3c(c1)C1CCCC1CN3CC1CCCC21)c1ccccc1 (stereo unspecified),.,1468,-4.7,.,2.4,1.1,.,.,.
CCOC(=O)C1=C(C)OC(N)=C(C#N)C1c1cc2cc(C)ccc2nc1N1CCCCC1 (stereo unspecified),.,2305*,40.2*,.,61.8*,38.2*,62.3*,44.0*,42.0*
CCSC1=NSC2=NC(=O)/C(=C\c3coc4ccccc4c3=O)C(=N)N12,1609,1696,12.8,1460,22.9*,8.0,9.0,8.1,19.5
Cc1ccc(N2CCN(S(=O)(=O)N3CCCCC3)CC2)cc1Cl,1597,1452,0.7,1479,-1.9,-2.5,.,.,.
Cc1ccc(-c2n[nH]c(=S)n2C)cc1Cl,2034,1847,15.2,1766,5.7,25.8*,9.9,9.2,10.5
N#Cc1cc(C(=O)c2cc(Br)ccc2O)cn(Cc2ccccc2)c1=O,2306,1955,14.0,1805,7.6,31.3*,27.3*,23.1*,17.7
COC(=O)c1ccc(NC(=O)COC(=O)c2cccc3c(=O)c(C)c(-c4ccccc4)oc23)cc1,1707,1540,-1.8,1629,1.7,8.3,.,.,.
Cc1sc(NC(=O)Cc2ccc3c(c2)OCO3)nc1-c1ccc2c(c1)CCN2C(=O)c1ccccc1F,1710,1630,-0.9,1545,-0.6,-1.9,.,.,.
Cc1ccc(C2C(C(=O)c3ccco3)=C(O)C(=O)N2c2nnc(C)s2)cc1 (stereo unspecified),.,1957,19.9,.,33.7*,24.1*,13.9,12.1,10.3
